Source: PubChem BioAssay (NCATS)
Inconclusive results are not listed. Active and inactive are the calls of the source. The call rests on the fitted dose curve; in most records, active means well fitted inhibition curve with a large enough effect; inconclusive means small, poorly fitted or top-dose-only effect; inactive means flat fitted curve, though single readings scatter.

Legend:
Assay in all cases: qHTS profiling for inhibitors of Plasmodium falciparum proliferation (AID 504749); further: nearly all actives have a fitted effect of over 60% in size
Settings in all cases: P. falciparum in erythrocytes, SYBR Green DNA, 72 h; series mostly up to 28.7 µM
CP250 = test system: CP250
How it was run: (§1)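 SYBR Green fluorescence (ex 485 nm, em 535 nm) reports parasite DNA after 72 h compound exposure of infected red cells at 0.3% parasitemia, 2.5% hematocrit; signal normalized to 0.29 uM artemisinin and vehicle wells.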

CP252 = test system: CP252
How it was run: as §1

CP256 = test system: CP256
How it was run: as §1

CP260 = test system: CP260
How it was run: as §1

CP262 = test system: CP262
How it was run: as §1

CP265 = test system: CP265
How it was run: as §1

CP266 = test system: CP266
How it was run: as §1

CP268 = test system: CP268
How it was run: as §1

CP269 = test system: CP269
How it was run: as §1

CP286 = test system: CP286
How it was run: as §1

Measured: Potency

CCCc1ccc(C(=O)O)cc1
inactive: CP250 | CP252 | CP256 | CP260 | CP262 | CP265 | CP266 | CP268 | CP269 | CP286

NC(=O)Oc1ccc(Cc2ccccc2)cc1
inactive: CP250 | CP252 | CP256 | CP260 | CP262 | CP265 | CP266 | CP268 | CP269 | CP286

Cc1cc(C)c(NC(=O)C[C@H](CC(=O)O)c2cccc3ccccc23)c(C(=O)N2CCC3(CCCC3)CC2)c1
inactive: CP250 | CP252 | CP256 | CP260 | CP262 | CP265 | CP266 | CP268 | CP269 | CP286

C[Se]CC[C@H](N)C(=O)O
inactive: CP250 | CP252 | CP256 | CP260 | CP262 | CP265 | CP266 | CP268 | CP269 | CP286

CC1(C)S[C@@H]2[C@H](NC(=O)C3(N)CCCCC3)C(=O)N2[C@H]1C(=O)O
inactive: CP250 | CP252 | CP256 | CP260 | CP262 | CP265 | CP266 | CP268 | CP269 | CP286

OC[C@H]1O[C@@](CO)(O[C@H]2O[C@H](CO)[C@@H](O)[C@H](O)[C@H]2O)[C@@H](O)[C@@H]1O
inactive: CP250 | CP252 | CP256 | CP260 | CP262 | CP265 | CP266 | CP268 | CP269 | CP286

CC1CCC(NC(=O)N(CCCl)N=O)CC1 (stereo not given)
inactive: CP250 | CP252 | CP256 | CP260 | CP262 | CP265 | CP266 | CP268 | CP269 | CP286

NC(=S)NS(=O)(=O)c1ccc(N)cc1
inactive: CP250 | CP252 | CP256 | CP260 | CP262 | CP265 | CP266 | CP268 | CP269 | CP286

CC1C(=O)CC2C3(C)CCC2(C(C)C(=O)O)C(=O)C13 (stereo not given)
inactive: CP250 | CP252 | CP256 | CP260 | CP262 | CP265 | CP266 | CP268 | CP269 | CP286

Nc1ncnc2c1ncn2[C@H]1CC[C@@H](CO)O1
inactive: CP250 | CP252 | CP256 | CP260 | CP262 | CP265 | CP266 | CP268 | CP269 | CP286

O=C1CCC(c2ccccc2)(C2CCN(Cc3ccccc3)CC2)C(=O)N1 (stereo not given)
inactive: CP250 | CP252 | CP256 | CP260 | CP262 | CP265 | CP266 | CP268 | CP269 | CP286

COc1ccccc1N1CCN(CCCC(=O)c2ccc(F)cc2)CC1
inactive: CP250 | CP252 | CP256 | CP260 | CP262 | CP265 | CP266 | CP268 | CP269 | CP286

COc1cc2c(cc1OC)[C@@H](Cc1cc(OC)c(OC)c(OC)c1)[N+](C)(CCCOC(=O)CC/C=C/CCC(=O)OCCC[N+]1(C)CCc3cc(OC)c(OC)cc3[C@H]1Cc1cc(OC)c(OC)c(OC)c1)CC2 (stereo not given in full)
inactive: CP250 | CP252 | CP256 | CP260 | CP262 | CP265 | CP266 | CP268 | CP269 | CP286

CC12CCC(C1)C(C)(C)C2=O (stereo not given)
inactive: CP250 | CP252 | CP256 | CP260 | CP262 | CP265 | CP266 | CP268 | CP269 | CP286

Cc1ncc[nH]1
inactive: CP250 | CP252 | CP256 | CP260 | CP262 | CP265 | CP266 | CP268 | CP269 | CP286

CC(C)c1nc(N(C)S(C)(=O)=O)nc(-c2ccc(F)cc2)c1/C=C/C(O)CC(O)CC(=O)O (stereo not given)
inactive: CP250 | CP252 | CP256 | CP260 | CP262 | CP265 | CP266 | CP268 | CP269 | CP286

C/C=C/C=C/C(=O)O
inactive: CP250 | CP252 | CP256 | CP260 | CP262 | CP265 | CP266 | CP268 | CP269 | CP286

OC[C@H]1O[C@@H]2O[C@H]3[C@H](O)[C@@H](O)[C@@H](O[C@H]4[C@H](O)[C@@H](O)[C@@H](O[C@H]5[C@H](O)[C@@H](O)[C@@H](O[C@H]6[C@H](O)[C@@H](O)[C@@H](O[C@H]7[C@H](O)[C@@H](O)[C@@H](O[C@H]1[C@H](O)[C@H]2O)O[C@@H]7CO)O[C@@H]6CO)O[C@@H]5CO)O[C@@H]4CO)O[C@@H]3CO
inactive: CP250 | CP252 | CP256 | CP260 | CP262 | CP265 | CP266 | CP268 | CP269 | CP286

Nc1ccc(N=Nc2ccccc2)c(N)n1
inactive: CP250 | CP252 | CP256 | CP260 | CP262 | CP265 | CP266 | CP268 | CP269 | CP286

O=C(O)C1=C(CSc2nnnn2CS(=O)(=O)O)CS[C@@H]2[C@H](NC(=O)[C@H](O)c3ccccc3)C(=O)N12
inactive: CP250 | CP252 | CP256 | CP260 | CP262 | CP265 | CP266 | CP268 | CP269 | CP286

C[C@H](O)CN(C)C
inactive: CP250 | CP252 | CP256 | CP260 | CP262 | CP265 | CP266 | CP268 | CP269 | CP286

CC(CC=O)CCCC(C)(C)O (stereo not given)
inactive: CP250 | CP252 | CP256 | CP260 | CP262 | CP265 | CP266 | CP268 | CP269 | CP286
